Source: PubChem BioAssay (NMMLSC)
Most compounds without a hit are left out; they make up all but 1.2% or so of the library.
CIT2-GFP yeast = modulators of TOR pathway CIT2-GFP in S. cerevisiae; S. cerevisiae CIT2-GFP strain, flow cytometry, 3 h; 100 means same as DMSO wells; GFP response vs DMSO, % at 10 µM; 0.065% of 320,000 active;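 active = GFP response relative to DMSO above a set limit, near the screen mean plus 3 SD, cut at about 150% in these data; inconclusive = Fewer than 70 cells measured for a yeast strain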;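 note: ratio of well median GFP fluorescence to mean of DMSO wells on the plate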
RPL19A TOR yeast = yeast TOR pathway RPL19A-GFP modulation; S. cerevisiae RPL19A-GFP strain, flow cytometry, 3 h; active compounds read low; percent response vs DMSO, % at 10 µM; 0.3% of 330,000 active;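 active = percent response vs DMSO below 50%; inconclusive = fewer than 70 events counted for the yeast strain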;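 note: median channel GFP fluorescence of the barcoded RPL19A-GFP strain; lower means less RPL19A-GFP as with rapamycin TOR inhibition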
LAP4-GFP MLPCN = modulators of TOR pathway LAP4-GFP in S. cerevisiae. S. cerevisiae LAP4-GFP multiplex, flow cytometry GFP, 3 h; median GFP as percent of DMSO wells. GFP response vs DMSO, % at 10 µM. 0.34% of 320,000 active. AID 2023;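 active = GFP response vs DMSO above a set limit, about the screen mean plus 3 SD, cut at about 150% in these data; inconclusive = under 70 cell events counted for the yeast strain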
DSG3 Ab inh = inhibitors of pemphigus antibody binding to human desmoglein-3; DSG3-coupled beads, scFv-anti-DSG3-GFP binding, flow cytometry; active compounds read low; 0.48% of 310,000 active; P32926; AID 588358; binding (percent of control), % at 10 µM;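 active = binding more than 3 SD below its plate's average and above zero; inconclusive = below that plate limit but binding exactly zero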;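 note: hits lower antibody fragment binding to DSG3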
Target sequence (P32926 whole entry, looked up, the tested form may be a part): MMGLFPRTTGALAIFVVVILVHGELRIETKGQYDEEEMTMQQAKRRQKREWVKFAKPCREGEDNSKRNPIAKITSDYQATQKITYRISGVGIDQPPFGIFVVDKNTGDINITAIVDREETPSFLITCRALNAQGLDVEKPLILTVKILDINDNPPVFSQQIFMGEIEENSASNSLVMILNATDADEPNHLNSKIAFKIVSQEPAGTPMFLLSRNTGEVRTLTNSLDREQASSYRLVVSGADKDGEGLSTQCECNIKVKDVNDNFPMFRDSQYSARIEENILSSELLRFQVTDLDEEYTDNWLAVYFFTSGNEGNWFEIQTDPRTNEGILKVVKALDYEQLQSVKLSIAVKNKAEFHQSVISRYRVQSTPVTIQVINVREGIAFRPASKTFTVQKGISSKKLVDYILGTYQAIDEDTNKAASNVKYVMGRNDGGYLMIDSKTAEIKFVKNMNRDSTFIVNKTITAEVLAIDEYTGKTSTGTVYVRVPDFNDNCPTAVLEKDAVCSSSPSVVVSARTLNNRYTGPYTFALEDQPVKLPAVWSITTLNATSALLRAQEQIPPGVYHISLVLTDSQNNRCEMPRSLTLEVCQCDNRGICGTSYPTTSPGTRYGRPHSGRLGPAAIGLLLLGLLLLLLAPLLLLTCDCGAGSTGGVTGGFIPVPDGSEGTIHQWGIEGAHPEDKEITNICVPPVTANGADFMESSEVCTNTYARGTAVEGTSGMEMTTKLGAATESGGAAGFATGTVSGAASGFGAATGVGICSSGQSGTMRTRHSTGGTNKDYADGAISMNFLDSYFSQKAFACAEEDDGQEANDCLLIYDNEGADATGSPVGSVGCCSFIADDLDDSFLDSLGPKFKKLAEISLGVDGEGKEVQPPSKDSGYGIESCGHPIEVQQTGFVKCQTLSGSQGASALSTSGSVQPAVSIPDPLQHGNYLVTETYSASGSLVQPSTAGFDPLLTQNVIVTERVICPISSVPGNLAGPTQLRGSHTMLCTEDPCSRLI
MEP2-GFP yeast = modulators of TOR pathway MEP2-GFP in S. cerevisiae; S. cerevisiae MEP2-GFP strain, flow cytometry GFP, 3 h; 100% = DMSO control level; GFP response vs DMSO, % at 10 µM; 0.51% of 330,000 active;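 active = GFP response versus DMSO above a set limit, roughly screen mean plus 3 SD, cut at about 180% in these data; inconclusive = fewer than 70 cells counted for a yeast strain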;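 note: median GFP fluorescence of the barcode-gated MEP2-GFP cells per well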
AGP1 TOR yeast = yeast TOR pathway AGP1-GFP modulation; GFP response vs DMSO, % at 10 µM; S. cerevisiae AGP1-GFP multiplex flow cytometry, 3 h; GFP as percent of DMSO wells; AID 2066; 0.02% of 320,000 active;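 active = GFP response relative to DMSO above a set limit, near screen average plus 3 SD, cut at about 150% in these data; inconclusive = fewer than 70 cells counted for the yeast strain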;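 note: median GFP channel fluorescence of the gated AGP1 strain per well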
A number is an active result; – = inactive; ? = inconclusive; · = not tested or not shown; [ ] = another dose, or the depositor's remark.

SMILES	CIT2-GFP yeast	RPL19A TOR yeast	LAP4-GFP MLPCN	DSG3 Ab inh	MEP2-GFP yeast	AGP1 TOR yeast
O=C(CN1C(=O)NC2(CCCC2)C1=O)Nc1ccc(F)c(Cl)c1	–	–	–	·	–	–
CC1CCN(c2ccc(-c3cccc(NC(=O)C(F)(F)F)c3)nn2)CC1	?	48[may fluoresce violet]	–	–	522[may fluoresce violet]	?
COCCCNC(=O)C1CCN(S(=O)(=O)c2ccc3nc4c(c(C(=O)O)c3c2)CCCCC4)CC1	–	–	–	–	–	–
CCOCCCn1c(=N)c(S(=O)(=O)c2ccccc2)cc2c(=O)n3cc(C)ccc3nc21	?	–	–	–	176[may fluoresce violet]	–
CCOC(=O)N1CCC(NC(=O)c2cc3c(-c4cccc(OC)c4)nn(C)c3s2)CC1	–	–	214	–	–	–
N=c1oc2cc(O)ccc2cc1C(=O)Nc1ccc(F)cc1	?	41[may fluoresce violet]	–	–	836[may fluoresce violet]	–
CCN(CCO)Cc1csc2ccc(Br)cc12	–	–	–	–	–	–
O=C1/C(=C/C=C/c2ccco2)SC(=S)N1c1ccc(O)cc1	–	–	–	78	–	–
O=C(c1cc2ccccc2oc1=O)N1CCCN(C(=O)c2cc3ccccc3oc2=O)CC1	·	·	·	–	·	·
CCCn1c(=N)c(C(=O)NC2CCCC2)cc2c(=O)n3cccc(C)c3nc21	–	43	–	–	345	–
COCCNC(=O)c1cc2c(=O)n3cccc(C)c3nc2n(Cc2ccncc2)c1=N	?	?	?	–	?	?
Cc1cc(C)c(C(=O)N2CCCC(Nc3ccc(C)c(C)c3)C2)o1 (configuration not stated)	–	–	–	–	–	–
COC(=O)C1CCN(C(=O)/C(C)=C\c2ccccc2)CC1	–	–	–	–	–	–
Cc1ccc2ccc(C(Nc3ccccn3)c3ccccc3)c(O)c2n1 (configuration not stated)	–	–	–	–	–	–
CSc1ccccc1NC(=O)CN(C)C(=O)COc1cccc2cccnc12	–	–	–	–	–	–
COc1ccc(NC(=O)CCN2C(=O)c3ccccc3C2=O)c(OC)c1	–	–	–	–	–	–
O=c1[nH]c(C2CCCN(S(=O)(=O)c3ccccc3Cl)C2)nc2c1nnn2Cc1ccc2c(c1)OCCO2 (configuration not stated)	–	–	–	77	–	–
O=c1[nH]c(=O)n(C2OC(CO)C(O)C2O)cc1N1CCOCC1 (configuration not stated)	·	·	·	–	·	·
O=C1C=CC(=O)c2c(O)c(CO)c(CO)c(O)c21	·	·	·	25	·	·
COCCCn1c(=N)c(C(=O)NC2CCCCC2)cc2c(=O)n3ccccc3nc21	?	–	?	–	232[may fluoresce violet]	?
N=c1c(S(=O)(=O)c2ccccc2)cc2c(=O)n3ccccc3nc2n1CCCN1CCOCC1	?	–	–	–	233[may fluoresce violet]	?
Cc1onc(-c2ccccc2)c1C(=O)N1CCCN(C(=O)c2c(-c3ccccc3)noc2C)CC1	·	–	–	·	–	–
O=[N+]([O-])c1ccccc1C1Nc2cccc3cccc(c23)N1	?	–	–	–	476[may fluoresce violet]	–
O=C(NC(=S)Nc1ccc2oc(-c3cccnc3)nc2c1)c1cccc(Cl)c1	?	–	–	–	226[may fluoresce violet]	·
C=CCn1c(SCC(=O)NC(=O)NC)nnc1C1CCCCC1	–	–	–	–	–	–
SMILES	CIT2-GFP yeast	RPL19A TOR yeast	LAP4-GFP MLPCN	DSG3 Ab inh	MEP2-GFP yeast	AGP1 TOR yeast
Cc1cccn2c(=O)c3cc(C(=O)NC(C)c4ccccc4)c(=N)n(CCCn4ccnc4)c3nc12 (configuration not stated)	?	–	–	–	270[may fluoresce violet]	–
CCOC(=O)c1cc2ccc3ccccc3c2oc1=O	–	–	–	–	–	–
COc1cc(C)nc(NCc2ccccc2)n1	·	–	–	–	–	–
CC(=O)Nc1ccc(C(=O)OCC(=O)c2ccc(S(=O)(=O)N3CCCCC3)cc2)cc1	–	–	–	29	–	–
CC(C)c1c(O)nc(SCC(=O)N2CCCCC2)[nH]c1=O	?	–	–	–	241[may fluoresce violet]	–
CCCn1c(=N)c(C#N)cc2c(=O)n3cccc(C)c3nc21	–	–	–	·	–	–
COc1cccc(Cn2nnc(C(=O)Nc3cc(C)ccc3OC)c2N)c1	–	–	–	-1.1	–	–
Cc1cc(C)c2[nH]c(=O)c(CN(Cc3cccs3)C(=S)NCC3CCCO3)cc2c1 (configuration not stated)	–	–	–	85	–	–
COc1ccc(-c2nnc3c4ccccc4c(C)nn23)cc1	–	–	–	–	–	–
Oc1ccccc1C1Nc2cccc3cccc(c23)N1	–	–	–	–	–	–
Cc1ccc(-n2nc(C)c3c(C)c(CCC(=O)O)c(C)nc32)cc1	–	–	151	–	185	–
Cc1ccc2c(c1)N(CCCC(=O)NCC1COc3ccccc3O1)C(=O)CO2 (configuration not stated)	–	–	–	–	–	–
Brc1ccc(Br)c2cnccc12	·	·	·	–	·	·
O=C(Nc1ccc(F)cc1)c1cc2cc(Cl)ccc2[nH]1	–	–	–	–	190	–
O=C(NCc1ccc(Cl)cc1)c1cnccn1	–	–	–	–	–	–
CC(=O)c1ccc(N2CCN(S(=O)(=O)c3ccc4c(c3)CC(C)N4C(C)=O)CC2)cc1 (configuration not stated)	–	37	–	–	–	–
COc1ccccc1CNC(=O)C1CCN(S(=O)(=O)c2ccc3nc4c(c(C(=O)O)c3c2)CCCC4)CC1	?	35[may fluoresce violet]	–	–	258[may fluoresce violet]	?
Cc1ccccc1C(=O)N=c1c(C#N)cc2c(=O)n3cccc(C)c3nc2n1Cc1ccco1	?	–	–	·	–	–
CC(=O)c1ccc(NC(=O)Cn2cnc(S(=O)(=O)N3CCCC3)c2)cc1	–	–	–	·	–	–
COc1ccc(S(=O)(=O)N(CC(=O)N2CCOCC2)c2ccc(F)cc2)cc1OC	?	?	–	–	221[may fluoresce red and violet]	?
O=C(NCCN1CCCCC1)c1cc(COc2c(F)cccc2F)on1	–	–	–	–	–	–
O=C(N[C@@H](Cc1ccccc1)C(=O)N[C@@H](Cc1ccccc1)C(=O)O)OCc1ccccc1	–	–	–	–	–	–
O=c1[nH]c(C2CCN(S(=O)(=O)c3ccccc3)CC2)nc2c1nnn2Cc1ccc2c(c1)OCCO2	–	–	–	–	–	–
O=C(c1ccccc1)N1CCN(C(=O)c2cc3ccccc3oc2=O)CC1	?	28[may fluoresce violet]	?	–	?	?
CN1CCN(Cc2nc3ccccc3c(=O)n2Cc2nc(-c3ccc([N+](=O)[O-])cc3)cs2)CC1	–	–	–	-160	–	–
Cc1cc(C)c2sc(NC(=O)c3ccc([N+](=O)[O-])o3)nc2c1	?	–	194[may fluoresce violet]	–	–	–
COc1ccc(S(=O)(=O)N2CCC(C(N)=O)(N3CCCCC3)CC2)cc1	–	–	–	–	–	–
CC1=C(C(=O)NCc2ccccc2)C(c2cccnc2)n2ncnc2N1 (configuration not stated)	–	–	–	–	–	–
